Screens (PubChem BioAssay)
Shown are actives, neighbours in structure and some others; about 9.4% of the full set was active somewhere.
ELG1 repair inh: ELG1-dependent DNA repair inhibition | AID 504467 | HEK293T ELG1-luciferase reporter, luminescence, 16 h; DNA damage induced by 5-fluorouridine | Potency, µM (highest dose often 46.1 µM), actives largely listed as inhibitors | hit rate 2.3% among 330,000; also: nearly all actives have a fitted effect of over 55% in size
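HEK293T cells expressing luciferase-tagged ELG1 (2,000/well) received 5-Fluorouridine plus compound or DMSO for 16 hr at 37 °C. Luciferase was read by ONE-Glo luminescence after 30 min at room temperature.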
SMN2 splice enh: enhancers of SMN2 splice variant expression. HEK293 SMN2-luciferase splicing reporter, luminescence, 30-36 h. Potency, µM (titrated, usually from 46.1 µM), usual class: activators. hit rate 2.8% among 210,000. AID 1458; also: nearly all actives have a fitted effect of over 55% in size
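HEK293 cells carry an SMN2 minigene-luciferase reporter in which exon 7 inclusion puts luciferase in frame. Cells were seeded at 2000 cells/well, attached for 10-12 hours, then exposed to compounds for 30-36 hours at 37C before ONE-Glo luminescence.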
ELG1 genotox: genotoxicity induction in ELG1-luciferase HEK293T cells | HEK293T ELG1-luciferase reporter, luminescence, 16 h | AID 504466 | hit rate 1.3% among 330,000 | Potency, µM (series often up to 46 µM), most hits filed as activators; also: nearly all actives have a fitted effect of over 60% in size
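Luminescence read-out: rising ELG1-luciferase signal, reflecting elevated ELG1 protein under genetic stress, flags genotoxic compounds. Cells were treated for 16 hr at 37 °C before ONE-Glo detection.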
FLuc counter: firefly luciferase modulation, counter-screen for miR-21 project; Potency, µM (series often up to 57.5 µM), hits mostly inhibitors; purified FLuc, Km substrates, luminescence inhibition; AID 588342; P08659; hit rate 6.9% among 360,000; also: nearly all actives have a fitted effect of over 55% in size
Target sequence (P08659 whole entry, looked up): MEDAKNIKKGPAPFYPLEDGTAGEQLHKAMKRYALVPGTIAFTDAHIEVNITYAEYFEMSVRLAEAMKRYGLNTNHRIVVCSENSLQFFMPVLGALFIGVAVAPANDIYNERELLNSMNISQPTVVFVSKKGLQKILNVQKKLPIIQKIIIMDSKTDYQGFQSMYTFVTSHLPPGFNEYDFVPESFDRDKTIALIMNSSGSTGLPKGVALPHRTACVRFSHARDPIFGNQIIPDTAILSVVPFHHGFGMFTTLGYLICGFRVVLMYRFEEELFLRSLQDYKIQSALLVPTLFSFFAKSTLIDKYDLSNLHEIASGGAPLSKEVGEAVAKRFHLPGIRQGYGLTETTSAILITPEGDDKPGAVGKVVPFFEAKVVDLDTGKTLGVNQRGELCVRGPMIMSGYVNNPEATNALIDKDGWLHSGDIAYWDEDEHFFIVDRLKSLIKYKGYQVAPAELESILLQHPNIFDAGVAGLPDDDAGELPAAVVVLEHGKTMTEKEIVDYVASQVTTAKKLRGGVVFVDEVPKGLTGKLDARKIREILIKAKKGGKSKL
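Purified P. pyralis luciferase, 10 nM final, with Km-level 10 uM D-luciferin and 10 uM ATP in 50 mM Tris acetate pH 7.5, 10 mM Mg acetate, 0.01% Tween-20, 0.05% BSA; 6-point qHTS titration about 60 µM downward; luminescence read.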
NPC1 prom act: NPC1 promoter activation; Huh7 NPC1 promoter luciferase reporter, 24 h; Potency, µM (series often up to 9.22 µM), usual class: activators; hit rate 2.4% among 320,000; AID 485313; also: nearly all actives have a fitted effect of over 60% in size
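Luminescence read-out of NPC1 promoter-driven luciferase in stably transfected Huh7 cells; compounds delivered in DMSO and left 24 h at 37C, 5% CO2, qHTS titration format.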
Rab9 prom act: activates the Rab9 promoter; Huh7 Rab9 promoter-luciferase reporter, luminescence, 24 h; Potency, µM (titrated, usually from 9.22 µM), actives largely listed as activators; hit rate 2.8% among 320,000; also: nearly all actives have a fitted effect of over 60% in size
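Steps: seed 1500 Huh7 Rab9-luc cells per well, rest 2 h at 37 °C; add compound in DMSO; incubate 24 h; add luciferase reagent, 10 min ambient; read luminescence.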
Large screens that a line does not name were inactive. Calls follow the shape of the dose curve; as a rule, active = well fitted curve in the direction sought with a large enough effect; inconclusive = small, poorly fitted or top-dose-only effect, or another doubt; inactive = no such curve, though single readings can be large; an effect the other way counts as inactive or inconclusive.

COc1ccc(CNC(=O)CCc2c(C)nc3c(c(C)nn3-c3ccccc3)c2C)cc1	none (no result: ELG1 repair inh, ELG1 genotox, NPC1 prom act, Rab9 prom act)
CC1CCN(c2ccc(-c3cccs3)nn2)CC1	ELG1 repair inh inconclusive, ELG1 genotox 0.23µM, FLuc counter 0.076µM, NPC1 prom act inconclusive, Rab9 prom act 1.4µM (no result: SMN2 splice enh)
Nc1ccc(-c2nc3ccc(N)cc3o2)cc1	ELG1 repair inh inconclusive, SMN2 splice enh inconclusive, ELG1 genotox 21µM, FLuc counter 1.5µM, NPC1 prom act inconclusive, Rab9 prom act inconclusive
CCCCn1c(CN2CCN(c3cccc(Cl)c3)CC2)nc2c1c(=O)[nH]c(=O)n2C	ELG1 repair inh inconclusive
[O-]/[N+](=C/c1ccc(F)cc1)c1ccccc1	FLuc counter inconclusive
COc1ccc(-c2noc(CSc3nnc(-c4ccncc4)n3-c3ccc(C)cc3)n2)cc1OC	none (no result: ELG1 repair inh, ELG1 genotox, NPC1 prom act, Rab9 prom act)
CC(OC(=O)c1ccc(O)cc1)C(=O)Nc1nc(-c2ccccc2)cs1 (centres undefined)	ELG1 repair inh inconclusive (no result: SMN2 splice enh)
COc1ccc(C2(C)NC(=O)N(CC(=O)NC3CC3)C2=O)cc1 (centres undefined)	none (no result: SMN2 splice enh, FLuc counter, NPC1 prom act, Rab9 prom act)
Cc1ccc(OCC(=O)O/N=C(\N)c2ccncc2)c(C)c1	ELG1 repair inh inconclusive, ELG1 genotox 15µM, FLuc counter 11µM, NPC1 prom act 3.2µM, Rab9 prom act 3.5µM (no result: SMN2 splice enh)
O=C(N/N=C/c1ccco1)c1cc(-c2cccc(Br)c2)nc2ccccc12	ELG1 repair inh inconclusive, FLuc counter 4.8µM
C=C(C)COc1ccc2c(c1)CCC1C2CC[C@]2(C)C(=O)/C(=N/O)CC12 (some centres undefined)	none (no result: ELG1 repair inh, ELG1 genotox, FLuc counter, NPC1 prom act, Rab9 prom act)
Nc1ccc(C(=O)N/N=C/c2cn(Cc3cccc(F)c3)c3ccccc23)cc1	FLuc counter 24µM (no result: SMN2 splice enh)
Cc1ccnc(NC(=O)c2ccc(Cl)c(S(=O)(=O)N3CCCCC3)c2)c1	none (no result: SMN2 splice enh, FLuc counter)
Cc1cc(OCC(=O)N(C)Cc2ccccc2)ccc1Cl	ELG1 repair inh inconclusive, FLuc counter 15µM, NPC1 prom act inconclusive, Rab9 prom act 4.5µM (no result: SMN2 splice enh)
COC(=O)c1ccc(NC(=O)CSCC(=O)OCC(=O)c2ccc(Br)cc2)cc1	FLuc counter 12µM
CO[C@@H]1/C=C\O[C@@]2(C)Oc3c(C)c(O)c4c(c3C2=O)C(=N[C@H]2CC[C@H](O)O[C@@H]2C)C=C(NC(=O)/C(C)=C\C(=O)[C@@H]2C[C@@H]2[C@@H](O)[C@H](C)[C@@H](O)[C@H](C)[C@H](OC(C)=O)[C@@H]1C)C4=O	none (no result: ELG1 repair inh, ELG1 genotox, FLuc counter, NPC1 prom act, Rab9 prom act)
Cc1cc(C)cc(NC(=O)C2CCN(S(=O)(=O)c3cccc(-c4noc(C)n4)c3)CC2)c1	none (no result: ELG1 repair inh, SMN2 splice enh, ELG1 genotox, NPC1 prom act, Rab9 prom act)
CNC(=S)N/N=C/c1c(C)nn(-c2ccc(F)cc2)c1Cl	none
Cc1cccc(OCC(=O)Nc2ccc3c(c2)nc(CCN2CCN(c4ccccn4)CC2)n3C)c1	ELG1 repair inh 15µM (no result: SMN2 splice enh)
CN(C)/N=C/C=C1\CCC/C(=C/c2cccs2)C1=O	ELG1 repair inh inconclusive, ELG1 genotox inconclusive, FLuc counter 0.85µM, NPC1 prom act inconclusive, Rab9 prom act 3.2µM (no result: SMN2 splice enh)
C/C(=N\OCc1ccc(C#N)cc1)c1ccc(S(=O)(=O)N(C)C)cc1	FLuc counter 21µM, NPC1 prom act inconclusive (no result: SMN2 splice enh)
NC(=O)c1cc[n+](CC2=C(C(=O)O)N3C(=O)[C@@H](NC(=O)[C@H](c4ccccc4)S(=O)(=O)[O-])[C@@H]3SC2)cc1	none (no result: ELG1 repair inh, ELG1 genotox, FLuc counter, NPC1 prom act, Rab9 prom act)
C/C=C1\C(=O)C[C@H]2[C@@H]3CCC4=CC(=O)CC[C@]4(C)[C@H]3CC[C@]12C	none (no result: ELG1 repair inh, ELG1 genotox, FLuc counter, NPC1 prom act, Rab9 prom act)
CC(=O)Nc1nc2cc3c(cc2s1)OCO3	ELG1 repair inh inconclusive, SMN2 splice enh inconclusive, ELG1 genotox inconclusive, FLuc counter 19µM, NPC1 prom act inconclusive, Rab9 prom act 3.98µM
CC(=O)c1sc(Nc2nc3cc4c(cc3s2)OCO4)nc1C	ELG1 repair inh inconclusive, SMN2 splice enh 11.2µM, ELG1 genotox inconclusive, FLuc counter 3.79µM, NPC1 prom act 3.55µM, Rab9 prom act 2µM
COC(=O)c1ccccc1S(=O)(=O)N1CCc2nc(-c3ccc(OC)cc3C)c3c(c2C1)CO[C@@H](c1ccccc1)C3	none (no result: ELG1 repair inh, ELG1 genotox, FLuc counter, NPC1 prom act, Rab9 prom act)
COc1cccc(-c2nc(-c3ccc(NC(=O)c4cccs4)cc3)no2)c1	FLuc counter 13.5µM, Rab9 prom act inconclusive
Cc1sc(NC(=O)C2=COCCO2)nc1-c1ccc(Br)cc1	ELG1 repair inh inconclusive (no result: SMN2 splice enh)
O=C(Nc1ccc2c(c1)CCCN2C(=O)c1cccs1)c1cccc(C(F)(F)F)c1	none (no result: ELG1 repair inh, SMN2 splice enh, ELG1 genotox, NPC1 prom act, Rab9 prom act)
N/C(=N\OC(=O)CCC1CCCC1)c1ccccn1	ELG1 repair inh inconclusive, SMN2 splice enh inconclusive, ELG1 genotox inconclusive, FLuc counter 0.477µM
CC1CCN(C(=O)c2cc(-c3ccc(Cl)cc3)on2)CC1	FLuc counter 6.01µM (no result: ELG1 repair inh, ELG1 genotox, NPC1 prom act, Rab9 prom act)
